# Measured values from ChEMBL document CHEMBL2218924, “A broad activity screen in support of a chemogenomic map for kinase signalling research and drug discovery” (Biochem J, 2013).
# What was measured:
# [1] = molecular target: T1, Ephrin type-A receptor 3 (Homo sapiens) (UniProt P29320); conditions: at 10 µM
# T1 sequence (whole entry): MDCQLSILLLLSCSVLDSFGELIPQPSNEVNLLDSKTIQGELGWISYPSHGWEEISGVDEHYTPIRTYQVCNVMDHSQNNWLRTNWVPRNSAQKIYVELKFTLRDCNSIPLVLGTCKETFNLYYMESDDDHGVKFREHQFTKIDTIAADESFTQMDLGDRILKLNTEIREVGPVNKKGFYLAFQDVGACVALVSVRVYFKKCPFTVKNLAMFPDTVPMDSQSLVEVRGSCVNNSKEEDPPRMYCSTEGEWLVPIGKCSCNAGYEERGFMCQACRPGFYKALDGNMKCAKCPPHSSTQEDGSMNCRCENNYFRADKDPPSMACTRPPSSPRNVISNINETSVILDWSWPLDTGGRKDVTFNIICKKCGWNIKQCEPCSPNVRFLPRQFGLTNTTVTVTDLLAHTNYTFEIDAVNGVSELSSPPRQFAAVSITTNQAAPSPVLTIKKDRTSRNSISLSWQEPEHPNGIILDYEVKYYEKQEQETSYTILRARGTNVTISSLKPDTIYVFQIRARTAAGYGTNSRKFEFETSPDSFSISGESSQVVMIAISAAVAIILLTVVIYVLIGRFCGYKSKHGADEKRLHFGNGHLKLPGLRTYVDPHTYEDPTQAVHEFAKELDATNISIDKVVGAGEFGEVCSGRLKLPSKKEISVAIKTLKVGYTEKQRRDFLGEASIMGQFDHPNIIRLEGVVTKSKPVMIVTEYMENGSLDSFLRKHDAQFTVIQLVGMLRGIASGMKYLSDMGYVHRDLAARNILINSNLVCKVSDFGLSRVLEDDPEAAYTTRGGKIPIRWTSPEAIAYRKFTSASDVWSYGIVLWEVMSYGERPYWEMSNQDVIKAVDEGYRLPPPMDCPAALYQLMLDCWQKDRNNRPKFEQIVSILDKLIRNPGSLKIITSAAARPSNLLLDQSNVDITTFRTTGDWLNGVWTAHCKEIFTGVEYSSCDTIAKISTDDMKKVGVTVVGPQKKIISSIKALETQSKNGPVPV
# [2] = molecular target: T2, Ephrin type-A receptor 8 (Homo sapiens) (UniProt P29322); conditions: at 1 µM
# T2 sequence (whole entry): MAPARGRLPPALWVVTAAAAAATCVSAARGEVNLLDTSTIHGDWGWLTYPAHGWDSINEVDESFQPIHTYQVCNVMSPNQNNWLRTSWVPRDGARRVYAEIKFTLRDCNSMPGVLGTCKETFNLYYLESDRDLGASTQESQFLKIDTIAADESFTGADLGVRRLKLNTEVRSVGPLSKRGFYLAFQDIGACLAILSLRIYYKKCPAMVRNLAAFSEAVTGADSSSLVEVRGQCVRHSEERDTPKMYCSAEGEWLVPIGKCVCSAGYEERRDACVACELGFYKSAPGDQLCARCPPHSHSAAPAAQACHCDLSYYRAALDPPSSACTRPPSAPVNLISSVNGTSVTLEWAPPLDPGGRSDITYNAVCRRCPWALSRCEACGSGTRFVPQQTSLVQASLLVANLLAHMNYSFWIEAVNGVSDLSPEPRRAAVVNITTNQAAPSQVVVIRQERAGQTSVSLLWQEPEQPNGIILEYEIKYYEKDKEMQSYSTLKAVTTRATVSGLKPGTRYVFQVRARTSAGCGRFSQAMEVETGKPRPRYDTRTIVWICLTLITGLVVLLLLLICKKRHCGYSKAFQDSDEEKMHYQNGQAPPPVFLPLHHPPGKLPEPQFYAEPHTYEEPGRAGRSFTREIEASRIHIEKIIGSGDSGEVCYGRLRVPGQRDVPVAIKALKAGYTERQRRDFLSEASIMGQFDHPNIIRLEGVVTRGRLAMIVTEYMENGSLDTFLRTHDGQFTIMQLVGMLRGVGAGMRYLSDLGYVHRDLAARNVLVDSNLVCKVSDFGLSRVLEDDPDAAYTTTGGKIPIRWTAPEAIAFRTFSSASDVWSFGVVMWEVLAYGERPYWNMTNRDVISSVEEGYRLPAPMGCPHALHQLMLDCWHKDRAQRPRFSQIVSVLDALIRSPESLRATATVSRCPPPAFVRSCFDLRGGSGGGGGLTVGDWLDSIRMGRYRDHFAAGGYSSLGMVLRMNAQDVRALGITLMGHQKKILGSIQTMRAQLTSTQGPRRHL
# [3] = molecular target: T2, Ephrin type-A receptor 8 (Homo sapiens); conditions: at 10 µM
# [4] = molecular target: T3, Ephrin type-B receptor 1 (Homo sapiens) (UniProt P54762); conditions: at 1 µM
# T3 sequence (whole entry): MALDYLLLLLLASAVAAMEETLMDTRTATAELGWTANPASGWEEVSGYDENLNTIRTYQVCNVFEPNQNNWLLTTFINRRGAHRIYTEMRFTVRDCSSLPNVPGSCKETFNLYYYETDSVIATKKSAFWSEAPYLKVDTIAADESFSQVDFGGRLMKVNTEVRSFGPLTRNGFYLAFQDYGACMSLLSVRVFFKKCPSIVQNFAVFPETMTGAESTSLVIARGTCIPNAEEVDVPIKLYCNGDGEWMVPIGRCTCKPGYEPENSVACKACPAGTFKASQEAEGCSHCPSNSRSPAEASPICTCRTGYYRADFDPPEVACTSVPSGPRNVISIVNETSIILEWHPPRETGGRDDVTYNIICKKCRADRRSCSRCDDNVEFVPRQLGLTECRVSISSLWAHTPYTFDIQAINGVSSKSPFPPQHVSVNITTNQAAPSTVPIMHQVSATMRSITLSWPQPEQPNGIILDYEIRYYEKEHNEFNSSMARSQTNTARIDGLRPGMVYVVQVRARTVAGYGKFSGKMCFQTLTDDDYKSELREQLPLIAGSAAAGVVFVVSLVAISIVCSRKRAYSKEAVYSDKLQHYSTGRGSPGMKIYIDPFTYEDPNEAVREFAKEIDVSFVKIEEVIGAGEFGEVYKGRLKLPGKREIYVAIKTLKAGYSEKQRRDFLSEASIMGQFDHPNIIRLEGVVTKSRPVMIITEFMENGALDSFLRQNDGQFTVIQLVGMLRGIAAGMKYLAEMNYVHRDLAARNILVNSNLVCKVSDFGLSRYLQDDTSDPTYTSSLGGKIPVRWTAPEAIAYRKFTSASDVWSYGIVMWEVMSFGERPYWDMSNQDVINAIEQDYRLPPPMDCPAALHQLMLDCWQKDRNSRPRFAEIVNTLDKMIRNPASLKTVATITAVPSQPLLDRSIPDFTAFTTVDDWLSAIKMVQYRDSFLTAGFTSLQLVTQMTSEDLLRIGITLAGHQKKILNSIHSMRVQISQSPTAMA
# [5] = molecular target: T3, Ephrin type-B receptor 1 (Homo sapiens); conditions: at 10 µM
# [6] = molecular target: T4, Ephrin type-B receptor 2 (Homo sapiens) (UniProt P29323); conditions: at 1 µM
# T4 sequence (whole entry): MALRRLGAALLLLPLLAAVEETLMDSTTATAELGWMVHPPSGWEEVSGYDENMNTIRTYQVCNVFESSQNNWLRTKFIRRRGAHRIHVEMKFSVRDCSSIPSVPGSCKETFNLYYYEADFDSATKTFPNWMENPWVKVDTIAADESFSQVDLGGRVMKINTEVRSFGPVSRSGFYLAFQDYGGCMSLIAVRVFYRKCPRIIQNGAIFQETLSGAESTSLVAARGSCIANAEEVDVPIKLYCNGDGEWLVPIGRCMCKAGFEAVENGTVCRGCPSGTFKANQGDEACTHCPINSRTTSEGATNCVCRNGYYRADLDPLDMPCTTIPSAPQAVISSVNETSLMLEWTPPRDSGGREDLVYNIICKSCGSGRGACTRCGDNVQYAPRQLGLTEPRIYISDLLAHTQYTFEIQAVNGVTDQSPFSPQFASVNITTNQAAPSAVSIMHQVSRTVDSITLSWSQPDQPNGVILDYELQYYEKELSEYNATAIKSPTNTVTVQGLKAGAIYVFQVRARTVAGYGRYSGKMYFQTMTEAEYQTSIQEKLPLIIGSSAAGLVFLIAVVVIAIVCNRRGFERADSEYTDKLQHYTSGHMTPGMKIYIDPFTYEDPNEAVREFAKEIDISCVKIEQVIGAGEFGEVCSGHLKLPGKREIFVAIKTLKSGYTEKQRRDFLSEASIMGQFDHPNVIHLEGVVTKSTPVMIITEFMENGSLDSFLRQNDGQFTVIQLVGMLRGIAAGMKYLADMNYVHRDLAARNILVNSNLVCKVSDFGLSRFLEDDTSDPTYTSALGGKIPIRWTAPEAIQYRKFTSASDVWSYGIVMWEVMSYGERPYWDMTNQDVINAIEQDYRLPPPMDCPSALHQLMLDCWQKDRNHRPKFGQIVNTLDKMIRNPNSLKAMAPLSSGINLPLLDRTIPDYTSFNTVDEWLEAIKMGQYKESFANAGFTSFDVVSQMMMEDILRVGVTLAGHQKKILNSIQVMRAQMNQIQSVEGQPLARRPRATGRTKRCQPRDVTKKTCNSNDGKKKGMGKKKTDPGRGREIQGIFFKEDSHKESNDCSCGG
# [7] = molecular target: T4, Ephrin type-B receptor 2 (Homo sapiens); conditions: at 10 µM
# [8] = molecular target: T5, Ephrin type-B receptor 3 (Homo sapiens) (UniProt P54753); conditions: at 1 µM
# T5 sequence (whole entry): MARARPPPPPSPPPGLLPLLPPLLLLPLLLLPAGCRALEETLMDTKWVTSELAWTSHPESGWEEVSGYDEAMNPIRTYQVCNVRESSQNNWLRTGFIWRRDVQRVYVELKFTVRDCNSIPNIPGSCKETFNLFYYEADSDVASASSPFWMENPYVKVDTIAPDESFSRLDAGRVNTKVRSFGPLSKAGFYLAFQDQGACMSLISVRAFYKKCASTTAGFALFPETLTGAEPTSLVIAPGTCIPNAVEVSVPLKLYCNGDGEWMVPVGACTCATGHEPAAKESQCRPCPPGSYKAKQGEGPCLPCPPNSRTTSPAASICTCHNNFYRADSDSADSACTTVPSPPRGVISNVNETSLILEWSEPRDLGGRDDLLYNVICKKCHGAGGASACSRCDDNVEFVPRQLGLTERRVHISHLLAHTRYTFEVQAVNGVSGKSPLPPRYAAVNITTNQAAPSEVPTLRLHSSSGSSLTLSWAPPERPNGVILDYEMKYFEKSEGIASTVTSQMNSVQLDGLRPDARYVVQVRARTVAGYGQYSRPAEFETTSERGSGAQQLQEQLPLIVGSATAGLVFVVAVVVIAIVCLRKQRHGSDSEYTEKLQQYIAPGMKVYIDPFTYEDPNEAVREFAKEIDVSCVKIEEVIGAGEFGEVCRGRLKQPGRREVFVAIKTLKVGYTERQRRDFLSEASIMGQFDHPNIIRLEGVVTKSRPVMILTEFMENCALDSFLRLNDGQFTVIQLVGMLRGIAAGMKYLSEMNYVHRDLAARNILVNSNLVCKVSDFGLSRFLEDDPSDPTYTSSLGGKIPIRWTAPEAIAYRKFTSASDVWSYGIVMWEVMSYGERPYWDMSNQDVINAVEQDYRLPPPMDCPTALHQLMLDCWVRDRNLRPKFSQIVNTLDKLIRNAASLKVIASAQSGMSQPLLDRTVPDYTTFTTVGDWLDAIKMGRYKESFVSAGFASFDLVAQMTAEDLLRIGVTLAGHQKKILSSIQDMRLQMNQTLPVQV
# [9] = molecular target: T6, Ephrin type-B receptor 4 (Homo sapiens) (UniProt P54760); conditions: at 10 µM
# T6 sequence (whole entry): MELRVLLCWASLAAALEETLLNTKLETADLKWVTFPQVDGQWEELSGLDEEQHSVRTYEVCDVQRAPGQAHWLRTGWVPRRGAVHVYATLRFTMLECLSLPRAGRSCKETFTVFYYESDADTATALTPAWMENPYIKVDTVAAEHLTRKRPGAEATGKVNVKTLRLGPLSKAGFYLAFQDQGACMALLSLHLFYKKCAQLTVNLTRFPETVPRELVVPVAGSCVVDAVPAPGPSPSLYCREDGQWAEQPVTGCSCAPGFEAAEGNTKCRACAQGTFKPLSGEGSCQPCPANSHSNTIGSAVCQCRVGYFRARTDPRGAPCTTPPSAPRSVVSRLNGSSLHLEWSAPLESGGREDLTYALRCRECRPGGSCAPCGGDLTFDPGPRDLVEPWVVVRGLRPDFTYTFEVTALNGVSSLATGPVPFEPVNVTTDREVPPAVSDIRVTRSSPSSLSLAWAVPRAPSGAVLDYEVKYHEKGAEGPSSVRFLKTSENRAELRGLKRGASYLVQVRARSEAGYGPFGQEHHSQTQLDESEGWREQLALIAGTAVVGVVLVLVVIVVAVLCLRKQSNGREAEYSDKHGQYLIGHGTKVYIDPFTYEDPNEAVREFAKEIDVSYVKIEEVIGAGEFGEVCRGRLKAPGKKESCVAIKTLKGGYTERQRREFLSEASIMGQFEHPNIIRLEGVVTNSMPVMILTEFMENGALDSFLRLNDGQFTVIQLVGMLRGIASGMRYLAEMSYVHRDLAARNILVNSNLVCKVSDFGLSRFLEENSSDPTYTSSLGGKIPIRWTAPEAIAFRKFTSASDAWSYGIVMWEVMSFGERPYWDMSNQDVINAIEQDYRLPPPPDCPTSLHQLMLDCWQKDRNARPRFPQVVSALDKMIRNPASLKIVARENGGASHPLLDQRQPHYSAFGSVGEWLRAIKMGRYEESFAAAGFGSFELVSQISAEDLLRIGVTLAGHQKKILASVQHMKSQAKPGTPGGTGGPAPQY
# [10] = molecular target: Focal adhesion kinase 1 (Homo sapiens) (UniProt Q05397); conditions: at 1 µM
# [11] = molecular target: Ephrin type-A receptor 7 (Homo sapiens) (UniProt Q15375); conditions: at 10 µM
# [12] = molecular target: Receptor tyrosine-protein kinase erbB-4 (Homo sapiens) (UniProt Q15303); conditions: at 1 µM
# [13] = molecular target: Receptor tyrosine-protein kinase erbB-4 (Homo sapiens) (UniProt Q15303); conditions: at 10 µM
# [14] = molecular target: Ephrin type-A receptor 7 (Homo sapiens) (UniProt Q15375); conditions: at 1 µM
# Sequence of Ephrin type-A receptor 7 (Homo sapiens) (Q15375 28-998 limits assumed): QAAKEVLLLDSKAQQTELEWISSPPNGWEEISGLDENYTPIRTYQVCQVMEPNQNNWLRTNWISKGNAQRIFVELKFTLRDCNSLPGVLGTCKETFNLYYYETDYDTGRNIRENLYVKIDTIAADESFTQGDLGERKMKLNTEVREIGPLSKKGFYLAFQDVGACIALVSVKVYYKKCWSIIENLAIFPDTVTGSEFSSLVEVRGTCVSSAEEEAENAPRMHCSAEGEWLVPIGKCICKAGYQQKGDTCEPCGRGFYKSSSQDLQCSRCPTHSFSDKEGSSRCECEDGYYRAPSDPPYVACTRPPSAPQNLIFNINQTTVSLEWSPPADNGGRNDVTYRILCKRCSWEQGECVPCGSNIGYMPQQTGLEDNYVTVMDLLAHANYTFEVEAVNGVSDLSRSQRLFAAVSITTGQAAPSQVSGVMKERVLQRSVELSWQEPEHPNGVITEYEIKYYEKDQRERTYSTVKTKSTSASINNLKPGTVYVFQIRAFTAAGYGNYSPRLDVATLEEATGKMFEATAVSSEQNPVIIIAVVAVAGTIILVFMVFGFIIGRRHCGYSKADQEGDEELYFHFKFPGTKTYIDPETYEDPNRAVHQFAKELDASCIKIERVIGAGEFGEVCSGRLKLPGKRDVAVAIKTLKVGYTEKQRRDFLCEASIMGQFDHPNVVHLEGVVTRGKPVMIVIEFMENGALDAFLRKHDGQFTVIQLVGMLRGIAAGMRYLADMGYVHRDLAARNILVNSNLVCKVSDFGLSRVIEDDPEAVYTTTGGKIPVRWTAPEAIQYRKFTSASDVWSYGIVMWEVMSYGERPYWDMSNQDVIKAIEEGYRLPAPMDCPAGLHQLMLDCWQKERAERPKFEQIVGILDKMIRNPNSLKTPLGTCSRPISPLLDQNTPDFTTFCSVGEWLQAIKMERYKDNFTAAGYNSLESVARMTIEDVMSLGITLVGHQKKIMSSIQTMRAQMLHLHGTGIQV
# Sequence of Receptor tyrosine-protein kinase erbB-4 (Homo sapiens) (Q15303 whole entry): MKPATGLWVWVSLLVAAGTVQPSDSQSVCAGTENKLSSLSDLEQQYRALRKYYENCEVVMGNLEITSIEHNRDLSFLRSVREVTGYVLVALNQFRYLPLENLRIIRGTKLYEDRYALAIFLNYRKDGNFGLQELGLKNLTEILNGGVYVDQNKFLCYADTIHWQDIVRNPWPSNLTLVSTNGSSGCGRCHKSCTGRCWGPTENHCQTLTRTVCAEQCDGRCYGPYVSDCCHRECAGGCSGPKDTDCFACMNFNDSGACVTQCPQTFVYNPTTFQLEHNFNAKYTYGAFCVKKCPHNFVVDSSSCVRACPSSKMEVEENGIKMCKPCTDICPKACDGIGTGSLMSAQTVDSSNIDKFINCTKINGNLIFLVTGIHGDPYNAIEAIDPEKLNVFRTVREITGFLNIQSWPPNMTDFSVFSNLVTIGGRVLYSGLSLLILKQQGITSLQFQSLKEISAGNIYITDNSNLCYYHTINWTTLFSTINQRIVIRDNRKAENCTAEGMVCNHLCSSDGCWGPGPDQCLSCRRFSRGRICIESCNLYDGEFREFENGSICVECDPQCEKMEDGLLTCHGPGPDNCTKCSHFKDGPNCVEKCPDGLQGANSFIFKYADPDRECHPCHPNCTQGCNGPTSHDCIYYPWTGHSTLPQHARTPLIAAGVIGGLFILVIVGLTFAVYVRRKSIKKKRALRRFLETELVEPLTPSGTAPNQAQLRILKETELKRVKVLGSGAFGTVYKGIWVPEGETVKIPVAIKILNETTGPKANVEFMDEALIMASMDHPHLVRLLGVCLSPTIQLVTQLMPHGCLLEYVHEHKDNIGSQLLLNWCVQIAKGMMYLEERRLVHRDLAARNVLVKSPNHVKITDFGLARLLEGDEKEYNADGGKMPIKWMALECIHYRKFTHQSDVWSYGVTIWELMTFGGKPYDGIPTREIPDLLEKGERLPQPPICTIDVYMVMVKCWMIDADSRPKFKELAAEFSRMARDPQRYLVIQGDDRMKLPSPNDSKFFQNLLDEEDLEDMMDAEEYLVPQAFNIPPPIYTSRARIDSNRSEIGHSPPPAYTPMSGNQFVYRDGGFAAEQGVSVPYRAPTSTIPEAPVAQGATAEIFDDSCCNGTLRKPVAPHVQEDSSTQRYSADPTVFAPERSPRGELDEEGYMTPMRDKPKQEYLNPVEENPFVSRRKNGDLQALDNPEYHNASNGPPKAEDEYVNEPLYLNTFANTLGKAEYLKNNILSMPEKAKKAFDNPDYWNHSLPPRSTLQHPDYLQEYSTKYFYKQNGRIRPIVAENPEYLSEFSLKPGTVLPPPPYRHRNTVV
# Sequence of Focal adhesion kinase 1 (Homo sapiens) (Q05397 2-1052 limits assumed): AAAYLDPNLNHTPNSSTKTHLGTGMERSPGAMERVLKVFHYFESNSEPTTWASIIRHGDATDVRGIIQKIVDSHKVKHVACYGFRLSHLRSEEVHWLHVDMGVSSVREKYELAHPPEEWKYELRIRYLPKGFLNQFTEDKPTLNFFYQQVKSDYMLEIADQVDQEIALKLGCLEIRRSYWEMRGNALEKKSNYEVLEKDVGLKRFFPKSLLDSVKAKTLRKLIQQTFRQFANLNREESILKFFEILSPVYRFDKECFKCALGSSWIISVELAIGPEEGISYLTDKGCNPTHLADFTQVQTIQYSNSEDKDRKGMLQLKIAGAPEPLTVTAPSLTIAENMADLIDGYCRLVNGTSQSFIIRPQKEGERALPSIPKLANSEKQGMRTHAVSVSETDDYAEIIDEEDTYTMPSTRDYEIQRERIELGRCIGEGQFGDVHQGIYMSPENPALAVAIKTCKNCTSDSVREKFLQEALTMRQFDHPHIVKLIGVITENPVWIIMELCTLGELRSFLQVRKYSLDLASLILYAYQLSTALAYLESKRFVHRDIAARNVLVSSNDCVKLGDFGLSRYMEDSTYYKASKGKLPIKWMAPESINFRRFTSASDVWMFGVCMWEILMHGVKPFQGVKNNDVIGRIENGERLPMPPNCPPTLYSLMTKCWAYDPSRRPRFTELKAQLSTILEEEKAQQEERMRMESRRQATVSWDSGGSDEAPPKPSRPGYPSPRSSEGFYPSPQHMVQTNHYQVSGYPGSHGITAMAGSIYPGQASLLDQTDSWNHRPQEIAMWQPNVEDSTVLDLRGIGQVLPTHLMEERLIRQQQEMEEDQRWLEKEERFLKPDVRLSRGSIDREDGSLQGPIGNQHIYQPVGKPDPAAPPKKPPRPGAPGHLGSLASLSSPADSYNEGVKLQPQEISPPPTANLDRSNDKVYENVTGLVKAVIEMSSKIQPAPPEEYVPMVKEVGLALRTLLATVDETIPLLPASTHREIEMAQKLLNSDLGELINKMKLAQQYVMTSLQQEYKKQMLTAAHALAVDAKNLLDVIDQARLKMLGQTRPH
compound,measurement,setting,value
O=C(Nc1nc2ccccc2n1CCN1CCOCC1)c1cccc([N+](=O)[O-])c1,residual activity,[1],81%
same,residual activity,[2],108%
same,residual activity,[3],103%
same,residual activity,[4],100%
same,residual activity,[5],103%
same,residual activity,[6],113%
same,residual activity,[7],110%
same,residual activity,[8],110% (inactive)
same,residual activity,[9],109%
same,residual activity,[10],131%
O=c1cc(N2CCOCC2)oc2c(-c3ccccc3)cccc12,residual activity,[1],77%
same,residual activity,[11],79%
same,residual activity,[12],79%
same,residual activity,[13],65%
CCOC(=O)c1c(C)[nH]c(/C=C2\C(=O)Nc3ccccc32)c1C,residual activity,[1],99%
same,residual activity,[14],97%
same,residual activity,[11],93%
same,residual activity,[4],97%
same,residual activity,[10],133%
